According to PubChem BioAssay (Tox21):
Records with an inconclusive call do not appear. Calls of active or inactive are those of the source. Unless noted, the call rests on the fitted dose curve.

Assays:
[1] = Nuclear factor erythroid 2-related factor 2/antioxidant responsive element (Nrf2/ARE) small molecule agonists: qHTS cell viability counter screen in human keratinocytes (AID 1919968; active means well fitted curve in the direction sought with a large enough effect in the repeat runs; an effect the other way counts as inactive or inconclusive; further: nearly all actives have a fitted effect of over 55% in size; further: potency means the concentration at half of the fitted maximal effect); settings: KeratinoSens HaCaT ARE cells viability, CellTiter-Fluor, 24 h; series mostly up to 92.4 µM
Method in brief: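 After a 5 h attachment period, ARE-reporter keratinocytes were dosed with compounds in DMSO and then cultured 23 h at 37 C. Cell viability came from CellTiter-Fluor signal read after a further 1 h.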

[2] = target: Gonadotropin-releasing hormone receptor (Homo sapiens) (UniProt P30968); test: Human gonadotropin-releasing hormone receptor (GnRHR) small molecule agonists, calcium flux assay in GnRHR-HEK293 cells (AID 1920063); settings: calcium flux fluorescence, agonist mode; series mostly up to 57.6 µM; further: nearly all actives have a fitted effect of over 35% in size
Sequence of Gonadotropin-releasing hormone receptor (Homo sapiens) (P30968 whole entry, looked up): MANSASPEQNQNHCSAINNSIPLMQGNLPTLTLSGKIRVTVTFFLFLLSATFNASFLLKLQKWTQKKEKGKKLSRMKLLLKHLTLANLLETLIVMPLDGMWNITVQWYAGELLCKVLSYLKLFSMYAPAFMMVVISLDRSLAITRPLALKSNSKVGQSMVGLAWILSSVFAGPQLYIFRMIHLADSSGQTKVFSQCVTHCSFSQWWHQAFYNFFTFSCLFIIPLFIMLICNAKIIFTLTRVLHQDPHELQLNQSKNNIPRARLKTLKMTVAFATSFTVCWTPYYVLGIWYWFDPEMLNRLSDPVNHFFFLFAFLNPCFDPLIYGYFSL
Method in brief: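 We seeded human GnRHR-expressing HEK293 cells for 18 hours, loaded them with calcium dye for an hour at 37 C, added test compounds, and recorded fluorescence intensity kinetically for three minutes.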

[3] = G protein-coupled receptor (GPCR) small molecule agonists, calcium flux assay: HEK293 wild type cell line counter screen (AID 1920065); settings: HEK293 WT calcium flux, fluorescence, agonist mode; series mostly up to 57.6 µM
Method in brief: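 Calcium-sensitive dye, loaded 1 h at 37 C into cells cultured 18 h, reports compound-evoked calcium release as fluorescence (Ex/Em 480/540), measured over 3 min. Agonist mode; 15-point titrations, triplicate.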

[4] = p53 small molecule agonists, cell-based qHTS assay with human liver microsomes (AID 1963577); settings: HCT-116 p53RE-bla with human liver microsomes, ratio, 16 h; series mostly up to 66 µM
Method in brief: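 Compounds act here after metabolic activation: human liver microsomes and NADPH, both at 0.5 mg/mL final, were co-added to p53RE-bla cells. Incubation ran 16 h at 37 C, followed by LiveBLAzer detection.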

[5] = p53 small molecule agonists, cell-based qHTS assay with rat liver microsomes (AID 1963578); settings: HCT-116 p53RE-bla, beta-lactamase ratio, 16 h; series mostly up to 66 µM
Method in brief: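 Read-out is beta-lactamase reporter fluorescence (LiveBLAzer, 2 h, room temperature, dark) in p53RE-bla cells treated 16 h at 37 C with compound, rat liver microsomes and NADPH, both 0.5 mg/mL final.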

[6] = p53 small molecule agonists, cell-based qHTS assay with human liver microsomes: qHTS cell viability counter screen (AID 1963579); settings: p53RE-bla HCT-116 viability, ATP luminescence, 16 h, HLM; series mostly up to 66 µM; further: nearly all actives have a fitted effect of over 45% in size
Method in brief: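 Cells carrying the p53 response-element beta-lactamase reporter are treated for 16 h at 37 C with test compounds in the presence of human liver microsomes and NADPH (both 0.5 mg/mL final); ATP-based CellTiter-Glo luminescence then reports viability.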

[7] = p53 small molecule agonists, cell-based qHTS assay: qHTS cell viability counter screen (AID 1963581); settings: p53RE-bla HCT-116 viability, ATP luminescence, 16 h; series mostly up to 66 µM; further: nearly all actives have a fitted effect of over 45% in size
Method in brief: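 Following 5 h attachment, HCT-116 p53RE-bla cells took up compound for 16 h at 37 C; the reporter was read with B/G FRET substrate (2 h RT), and viability then via CellTiter-Glo ATP luminescence.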

[8] = p53 small molecule agonists, cell-based qHTS assay (AID 1963582; active means well fitted activation curve with a large enough effect in the signal ratio in the repeat runs, not every such curve was filed as active; the % refers to the signal ratio); settings: HCT-116 p53RE-bla reporter, beta-lactamase FRET ratio, 16 h; series mostly up to 66 µM
Method in brief: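 In this cell-based concentration-response screen, a p53 response element drives beta-lactamase; cells received DMSO-borne compounds after 5 h culture and were incubated a further 16 h before FRET substrate development.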

[9] = target: 5-hydroxytryptamine receptor 2A (Homo sapiens) (UniProt P28223); test: 5-hydroxytryptamine receptor 2A (HTR2A) small molecule antagonists, cell-based qHTS assay (AID 1963586); settings: HTR2A-CHO cells, DOI-induced calcium flux, fluorescence; series mostly up to 61.5 µM; further: nearly all actives have a fitted effect of over 45% in size
Sequence of 5-hydroxytryptamine receptor 2A (Homo sapiens) (P28223 whole entry, looked up): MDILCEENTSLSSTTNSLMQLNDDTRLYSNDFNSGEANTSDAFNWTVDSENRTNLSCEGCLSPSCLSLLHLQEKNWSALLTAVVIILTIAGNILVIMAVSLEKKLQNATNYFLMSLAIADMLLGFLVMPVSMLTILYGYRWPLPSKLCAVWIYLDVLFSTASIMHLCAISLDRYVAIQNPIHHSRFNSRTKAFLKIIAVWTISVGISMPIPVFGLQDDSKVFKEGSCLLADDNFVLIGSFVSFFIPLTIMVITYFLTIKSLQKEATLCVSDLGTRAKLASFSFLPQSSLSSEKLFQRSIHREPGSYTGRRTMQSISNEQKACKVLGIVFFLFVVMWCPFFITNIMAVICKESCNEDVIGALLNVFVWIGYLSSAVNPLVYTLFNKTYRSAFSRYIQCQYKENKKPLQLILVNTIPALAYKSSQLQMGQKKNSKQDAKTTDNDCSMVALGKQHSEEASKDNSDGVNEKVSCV
Method in brief: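 Antagonist-mode intracellular calcium assay: DOI (4 nM) added after 5 min compound pre-incubation at room temperature to dye-loaded HTR2A-CHO cells. Fluorescence followed for 3 min, sampled every second.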

[10] = target: 5-hydroxytryptamine receptor 2A (Homo sapiens) (UniProt P28223); test: 5-hydroxytryptamine receptor 2A (HTR2A) small molecule agonists, cell-based qHTS assay (AID 1963587); settings: HTR2A-CHO cells, calcium flux fluorescence, agonist mode; series mostly up to 76.8 µM; further: nearly all actives have a fitted effect of over 30% in size
Method in brief: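 Kinetic calcium-flux fluorescence (2 min, 1 sec intervals) after compound addition in agonist mode. HTR2A-CHO cells were cultured 18 h, then dye-loaded 1 h at 37 C.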

[11] = target: Muscarinic acetylcholine receptor M1 (Homo sapiens) (UniProt P11229); test: Cholinergic receptor muscarinic 1 (CHRM1) small molecule antagonists, cell-based qHTS assay (AID 1963588); settings: CHRM1-CHO antagonist mode, calcium flux fluorescence; series mostly up to 61.5 µM; further: nearly all actives have a fitted effect of over 40% in size
Sequence of Muscarinic acetylcholine receptor M1 (Homo sapiens) (P11229 whole entry, looked up): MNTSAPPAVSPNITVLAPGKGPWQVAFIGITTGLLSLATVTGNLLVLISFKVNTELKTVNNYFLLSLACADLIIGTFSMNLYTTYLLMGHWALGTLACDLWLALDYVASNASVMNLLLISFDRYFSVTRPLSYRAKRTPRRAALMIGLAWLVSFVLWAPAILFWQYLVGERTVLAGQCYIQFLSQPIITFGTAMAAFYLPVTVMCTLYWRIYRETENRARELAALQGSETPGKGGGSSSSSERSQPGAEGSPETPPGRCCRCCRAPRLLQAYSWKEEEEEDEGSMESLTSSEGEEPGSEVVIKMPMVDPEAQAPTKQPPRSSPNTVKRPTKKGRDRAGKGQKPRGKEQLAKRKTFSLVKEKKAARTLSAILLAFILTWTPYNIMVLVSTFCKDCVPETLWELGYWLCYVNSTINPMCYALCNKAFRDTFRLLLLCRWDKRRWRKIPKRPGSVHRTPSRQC
Method in brief: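 CHRM1-CHO calcium-flux assay, antagonist mode. Cells were seeded 18 h, dye-loaded 1 h at 37 C and given compound for 5 min at RT, then acetylcholine was added at 50nM. FDSS fluorescence was read 3 min; 15 concentrations, three runs.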

[12] = target: Muscarinic acetylcholine receptor M1 (Homo sapiens) (UniProt P11229); test: Cholinergic receptor muscarinic 1 (CHRM1) small molecule agonists, cell-based qHTS assay (AID 1963589); settings: CHRM1-CHO cells, agonist mode, calcium flux fluorescence; series mostly up to 76.8 µM; further: nearly all actives have a fitted effect of over 35% in size
Method in brief: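 Measures agonist-induced intracellular calcium rise. Stable human CHRM1 CHO line, 1 h dye load at 37 C, compounds from DMSO, kinetic fluorescence read.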

[13] = cAMP Responsive Elements (CRE) small molecule agonists, cell-based qHTS assay (AID 1963590); settings: CRE-bla HEK293T, beta-lactamase FRET ratio, 3 h; series mostly up to 92.4 µM
Method in brief: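 A CRE-responsive beta-lactamase reporter in HEK 293T cells was used. Treatment ran 3 h at 37 C; detection used LiveBLAzer B/G FRET substrate for 2 h at room temperature.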

[14] = cAMP Responsive Elements (CRE) small molecule antagonists, cell-based qHTS assay (AID 1963591; active means well fitted inhibition curve with a large enough effect in the signal ratio in the repeat runs, not every such curve was filed as active; the % refers to the signal ratio); settings: CRE-bla HEK293T, beta-lactamase FRET ratio; series mostly up to 92.4 µM
Method in brief: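 HEK293T cells carrying a CRE-driven beta-lactamase reporter receive compound and NKH477 (0.25 uM final) for 3 h. Fluorescence from LiveBLAzer B/G FRET substrate is read after 2 h at room temperature.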

[15] = target: Beta-2 adrenergic receptor (Homo sapiens) (UniProt P07550); test: Adrenergic beta2 receptor (ADRB2) small molecule antagonists, cell-based qHTS assay (AID 1963592); settings: CHO-ADRB2 cells, isoproterenol-stimulated cAMP HTRF ratio, 0.5 h; series mostly up to 92.4 µM; further: nearly all actives have a fitted effect of over 50% in size
Sequence of Beta-2 adrenergic receptor (Homo sapiens) (P07550 whole entry, looked up): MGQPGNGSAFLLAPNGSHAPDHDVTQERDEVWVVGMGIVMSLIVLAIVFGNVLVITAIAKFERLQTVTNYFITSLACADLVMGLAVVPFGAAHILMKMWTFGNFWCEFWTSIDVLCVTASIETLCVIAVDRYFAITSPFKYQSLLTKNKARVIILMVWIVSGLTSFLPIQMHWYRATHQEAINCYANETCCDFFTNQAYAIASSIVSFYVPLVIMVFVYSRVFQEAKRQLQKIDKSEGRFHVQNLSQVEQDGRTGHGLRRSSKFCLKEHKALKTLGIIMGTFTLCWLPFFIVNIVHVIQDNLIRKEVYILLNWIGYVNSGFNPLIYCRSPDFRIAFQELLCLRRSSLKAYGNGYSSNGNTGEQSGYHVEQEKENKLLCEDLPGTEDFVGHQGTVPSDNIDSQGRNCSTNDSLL
Method in brief: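 Cells (CHO, stable ADRB2 overexpression) incubated 18-20hr at 37C; compounds added from DMSO; agonist mix (1nM isoproterenol, 100uM IBMX, 25uM Ro-20-1724) added; 0.5hr RT; d2-cAMP and anti-cAMP-cryptate added; 1hr RT; 665/615 nm read.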

[16] = target: Beta-2 adrenergic receptor (Homo sapiens) (UniProt P07550); test: Adrenergic beta2 receptor (ADRB2) small molecule agonists, cell-based qHTS assay (AID 1963593); settings: CHO-ADRB2 cells, cAMP HTRF, 30 min; series mostly up to 92.4 µM;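 further: CHO cells stably overexpressing human ADRB2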
Method in brief: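 CHO cells stably over-expressing ADRB2 were plated overnight at 37C, then dosed with compounds plus a stimulation mix containing 100uM IBMX and 25uM Ro-20-1724 for 0.5hr at room temperature. cAMP was measured by HTRF competition, 1hr.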

[17] = target: D(2) dopamine receptor (Homo sapiens) (UniProt P14416); test: Dopamine D2 receptor (DRD2) small molecule agonists, cell-based qHTS assay (AID 1963594); settings: HEK293-DRD2 cAMP HTRF, agonist mode, 30 min; series mostly up to 92.4 µM; further: nearly all actives have a fitted effect of over 35% in size
Sequence of D(2) dopamine receptor (Homo sapiens) (P14416 whole entry, looked up): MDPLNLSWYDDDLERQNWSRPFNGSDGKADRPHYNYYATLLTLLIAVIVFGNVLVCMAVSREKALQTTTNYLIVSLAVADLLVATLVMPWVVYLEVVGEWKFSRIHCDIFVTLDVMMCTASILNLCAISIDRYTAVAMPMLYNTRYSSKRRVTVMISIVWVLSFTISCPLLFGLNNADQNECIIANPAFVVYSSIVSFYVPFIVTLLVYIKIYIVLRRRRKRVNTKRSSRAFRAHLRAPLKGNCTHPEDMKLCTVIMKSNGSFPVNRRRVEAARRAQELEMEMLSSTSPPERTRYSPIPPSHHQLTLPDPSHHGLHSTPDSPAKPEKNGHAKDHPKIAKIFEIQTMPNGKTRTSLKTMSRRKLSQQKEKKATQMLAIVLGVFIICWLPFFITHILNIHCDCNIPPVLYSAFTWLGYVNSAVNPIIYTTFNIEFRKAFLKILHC
Method in brief: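 cAMP accumulation in DRD2-HEK293 cells measured by HTRF after 1 h detection; compounds added 10 min before NKH477 (200nM […]) forskolin-analogue stimulation, 30 min at room temperature, with Ro20-1724 present at 0.1 mM final.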

[18] = target: D(2) dopamine receptor (Homo sapiens) (UniProt P14416); test: Dopamine D2 receptor (DRD2) small molecule antagonists, cell-based qHTS assay (AID 1963595; active means well fitted inhibition curve with a large enough effect in the signal ratio in the repeat runs, with a control signal flat; the % refers to the signal ratio); settings: HEK293-DRD2 cAMP HTRF antagonist mode; series mostly up to 92.4 µM
Method in brief: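 Readout: HTRF cAMP, cAMP-d2 competing with cellular cAMP for anti-cAMP cryptate, read after 1 h. Cells: DRD2-HEK293. Conditions: 0.1 mM Ro20-1724, 12 nM quinpirole, 200 nM NKH477, 30 min RT.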

[19] = target: KiSS-1 receptor (Homo sapiens) (UniProt Q969F8); test: Human kisspeptin (KISS1R) small molecule agonists, calcium flux assay in KISS1R-HEK293 cells (AID 1920064; active means well fitted curve in the direction sought with a large enough effect in the repeat runs; an effect the other way counts as inactive or inconclusive); settings: KISS1R-HEK293, calcium flux fluorescence, agonist; series mostly up to 76.8 µM
Sequence of KiSS-1 receptor (Homo sapiens) (Q969F8 whole entry, looked up): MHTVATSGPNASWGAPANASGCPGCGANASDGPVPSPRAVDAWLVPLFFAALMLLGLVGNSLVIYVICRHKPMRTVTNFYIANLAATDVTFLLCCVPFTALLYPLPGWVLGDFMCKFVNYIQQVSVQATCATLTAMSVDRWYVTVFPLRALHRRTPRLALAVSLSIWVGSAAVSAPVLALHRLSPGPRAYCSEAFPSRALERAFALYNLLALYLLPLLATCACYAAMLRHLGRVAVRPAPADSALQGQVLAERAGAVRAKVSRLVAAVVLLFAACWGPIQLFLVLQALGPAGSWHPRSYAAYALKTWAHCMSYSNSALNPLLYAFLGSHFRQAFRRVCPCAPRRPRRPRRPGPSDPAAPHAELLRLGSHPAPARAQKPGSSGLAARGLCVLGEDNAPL
Method in brief: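 Kinetic calcium assay, 1 s sampling over 3 min at Ex/Em 480/540, in HEK293 cells engineered with human KISS1R; compounds delivered in DMSO after 1 h dye loading.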

[20] = p53 small molecule agonists, cell-based qHTS assay with rat liver microsomes: qHTS cell viability counter screen (AID 1963580); settings: p53RE-bla HCT-116 + rat microsomes, ATP viability, 16 h; series mostly up to 66 µM; further: nearly all actives have a fitted effect of over 45% in size
Method in brief: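 HCT-116 p53RE-bla, 4,000 cells/well, 5 h pre-incubation; cpd + rat liver microsomes 0.5 mg/mL + NADPH 0.5 mg/mL (final); 16 h, 37 C; CellTiter-Glo, 30 min RT; luminescence.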

Measured: Potency

C=Cc1ccncc1
not listed: [19] | [20]
inactive: all other assays above

CC(C)c1ccccc1
not listed: [8] | [14] | [16] | [19] | [20]
inactive: all other assays above

O=C(O)c1cc(C(=O)O)cc(C(=O)O)c1
not listed: [3] | [4] | [15]
inactive: all other assays above

CC1(C)CCC[C@]2(C)[C@H]3CC(=O)O[C@]3(C)CC[C@@H]12
not listed: [3] | [10] | [11] | [13] | [14] | [16] | [18] | [19]
inactive: all other assays above

CC(=O)N1CCN(c2ccc(OC[C@H]3CO[C@](Cn4ccnc4)(c4ccc(Cl)cc4Cl)O3)cc2)CC1
inactive: [19] | [5] | [15]
active: [1] 54.5 µM

CCCCCCCCCCOC(=O)c1ccccc1C(=O)OCCCCCCCC
not listed: [2] | [10] | [16]
inactive: all other assays above

CCCCc1cc2ccccc2c(OCCN(C)C)n1
not listed: [2] | [7] | [11] | [15] | [16] | [19]
inactive: all other assays above

COC(=O)[C@]1(C)CCC[C@@]2(C)[C@H]1CC=C1C=C(C(C)C)CC[C@@H]12
not listed: [2] | [14]
inactive: all other assays above

C=CC(C)(CCC=C(C)C)OC(=O)CC(C)C (stereo unspecified)
not listed: [2] | [4] | [5] | [8] | [10] | [15] | [16]
inactive: all other assays above

Cc1ccccn1
not listed: [2]
inactive: all other assays above

CC(=O)OC(C)OC(C)=O
not listed: [2] | [13] | [16]
inactive: all other assays above

NC(=O)N(O)[C@@H]1COc2cc(OCc3ccccc3)ccc21
not listed: [2] | [4] | [5] | [7] | [8] | [13] | [14] | [17]
inactive: all other assays above

CCN(CC)CC
not listed: [2] | [7] | [8] | [9] | [16]
inactive: all other assays above

C=C[Si](OCC)(OCC)OCC
not listed: [2] | [16]
inactive: all other assays above

N=C(N)N
not listed: [2] | [9] | [12] | [16] | [17]
inactive: all other assays above

O=P(O)(O)OP(=O)(O)O
not listed: [2] | [16]
inactive: all other assays above

COc1nccnc1NS(=O)(=O)c1ccc(N)cc1
not listed: [2] | [4] | [5] | [6] | [7] | [8]
inactive: all other assays above
